From PubChem BioAssay AID2409 (Southern Research Specialized Biocontainment Screening …, 2010)
Entries with a potency or affinity are not part of this list. Activity calls are given as the source filed them. How the calls were made is not given here.

Assay: VEEV CPE inhibition, infected Vero cells, confirmatory, 66.6 µM top concentration (AID 2409)
Settings: series mostly up to 66.6 µM
In the case of `O=C(CSc1nc2ccccc2c(=O)n1-c1ccc(F)cc1)Nc1ccc2c(c1)CCC2`, the outcome is reported as “inactive”. With `COc1cccc(-n2c(SCC(=O)Nc3ccc4c(c3)CCC4)nc3ccccc3c2=O)c1` the outcome was “inactive”. For `COc1ccccc1NC(=O)CSc1nc2ccccc2c(=O)n1-c1ccc(F)cc1`, the outcome was “inactive”. In the case of `COc1ccc(-c2csc(N(C)C(=O)c3ccccc3Cl)n2)cc1`, the outcome is reported as “inactive”. For `O=c1c2cc(Cl)cc(Cl)c2nc2n1CCC2`, the outcome was “inactive”. In the case of `O=[N+]([O-])c1ccc2c(c1)C(O)N1CCCC1=N2` (stereo not drawn), the outcome is reported as “inactive”. With `Cc1cccc2c(=O)n3c(nc12)CCC3` the outcome was “inactive”. With `OC1c2cc(Br)ccc2N=C2CCCCN21` (stereo not drawn) the outcome was “inactive”. With `O=C(CSc1nc2cccc(I)c2c(=O)n1-c1ccccc1)Nc1ccc2c(c1)CCC2` the outcome was “inactive”. With `Cc1ccc2nc3n(c(=O)c2c1)CCC3` the outcome was “inactive”. In the case of `O=C(CSc1nc2cccc(F)c2c(=O)n1-c1ccccc1)Nc1ccc2c(c1)CCC2`, the outcome is reported as “inactive”. For `O=C(CSc1nc2ccccc2c(=O)n1-c1ccc(F)cc1F)Nc1ccc2c(c1)CCC2`, the outcome was “inactive”. In the case of `Cc1cccc2nc3n(c(=O)c12)CCC3`, the outcome is reported as “inactive”. For `O=c1c2c(F)cccc2nc2n1CCC2`, the outcome was “inactive”. In the case of `OC1c2c(F)cccc2N=C2CCCN21` (stereo not drawn), the outcome is reported as “inactive”. In the case of `CCCN(C(=O)c1ccccc1Cl)c1nc(-c2ccc(OC)cc2)cs1`, the outcome is reported as “inactive”. For `O=C(CSc1nc2ccccc2c(=O)n1-c1ccc(F)cc1)Nc1cccc2ccccc12`, the outcome was “inactive”. For `O=C(CSc1nc2ccccc2c(=O)n1-c1ccc(F)c(Cl)c1)Nc1ccc2c(c1)CCC2`, the outcome was “inactive”. In the case of `OC1c2c(F)cccc2N=C2CCCCN21` (stereo not drawn), the outcome is reported as “inactive”. With `O=C(CSc1nc2ccccc2c(=O)n1-c1ccc(F)cc1)Nc1ccc2c(c1)OCCO2` the outcome was “inactive”. In the case of `O=C(CSc1nc2ccccc2c(=O)n1-c1ccccc1F)Nc1ccc2c(c1)CCC2`, the outcome is reported as “inactive”. For `CC1CC(C)CN(C(=O)CSc2nc3ccccc3c(=O)n2-c2ccc(F)cc2)C1` (stereo not drawn), the outcome was “inactive”. For `CC1(O)c2cc(Br)ccc2N=C2CCCN21` (stereo not drawn), the outcome was “inactive”. In the case of `Nc1ccc2nc3n(c(=O)c2c1)CCC3`, the outcome is reported as “inactive”. For `CC(=O)Nc1ccc2nc3n(c(=O)c2c1)CCC3`, the outcome was “inactive”. In the case of `COc1ccc(-c2csc(N(Cc3ccccc3)C(=O)c3ccccc3Cl)n2)cc1`, the outcome is reported as “inactive”. With `OC1c2cc(Br)ccc2N=C2CCCCCN21` (stereo not drawn) the outcome was “inactive”. For `O=c1c2cc(I)ccc2nc2n1CCC2`, the outcome was “inactive”. With `OC1c2cc(I)ccc2N=C2CCCN21` (stereo not drawn) the outcome was “inactive”. For `O=C(CSc1nc2ccc(F)cc2c(=O)n1-c1ccccc1)Nc1ccc2c(c1)CCC2`, the outcome was “inactive”. With `O=C(CSc1nc2ccccc2c(=O)n1-c1ccc(Cl)c(Cl)c1)Nc1ccc2c(c1)CCC2` the outcome was “inactive”. With `OC1c2c(F)cccc2N=C2CCCCCN21` (stereo not drawn) the outcome was “inactive”. For `O=c1c2cc([N+](=O)[O-])ccc2nc2n1CCC2`, the outcome was “inactive”. With `O=C(CSc1nc2ccccc2c(=O)n1-c1ccccc1)Nc1ccc2c(c1)CCC2` the outcome was “inactive”. With `O=c1c2cccc(Cl)c2nc2n1CCC2` the outcome was “inactive”. In the case of `O=c1c2cc(Br)ccc2nc2n1CC/C2=C/c1ccccc1`, the outcome is reported as “inactive”. In the case of `Cc1cc(OC(=O)c2c(F)cccc2F)n(Cc2ccccc2)n1`, the outcome is reported as “inactive”. In the case of `O=C(CSc1nc2ccccc2c(=O)n1-c1ccc(F)cc1F)Nc1ccc(N2CCOCC2)cc1`, the outcome is reported as “inactive”.
